# High-throughput results (PubChem)
# Only some compounds are listed: those with a hit (about 2.2% of all), similar ones and a draw of the others.
# VACV mCherry inh: inhibitors of vaccinia virus infection (mCherry reporter signal); Vaccinia virus mCherry reporter infection, fluorescence; Potency, µM (highest dose often 36.5 µM), inactives show top-dose activity change, negative = inhibition, actives largely listed as inhibitors; 310,000 compounds, 0.63% hits; AID 720579; calls by dose curve; tested in A549 cells; also: nearly all actives have a fitted effect of over 35% in size
# Giardia FBPA inh-1: blocks Giardia fructose-bisphosphate aldolase activity | A8B2U2 | purified Giardia FBPA | Potency, µM (titrated, usually from 59.6 µM), inactives show top-dose activity, negative = inhibition, hits mostly inhibitors | 290,000 compounds, 0.71% hits | AID 2451; also: nearly all actives have a fitted effect of over 55% in size
# Target sequence (A8B2U2 whole entry, looked up): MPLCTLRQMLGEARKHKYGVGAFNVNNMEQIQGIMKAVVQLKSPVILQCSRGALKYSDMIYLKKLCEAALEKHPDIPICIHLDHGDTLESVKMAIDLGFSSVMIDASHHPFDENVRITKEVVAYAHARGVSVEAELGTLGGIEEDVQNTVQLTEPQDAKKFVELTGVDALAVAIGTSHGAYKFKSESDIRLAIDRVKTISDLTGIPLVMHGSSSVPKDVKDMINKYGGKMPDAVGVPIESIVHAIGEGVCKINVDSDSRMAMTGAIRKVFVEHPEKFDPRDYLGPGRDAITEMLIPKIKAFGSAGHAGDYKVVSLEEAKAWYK
#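 Giardia FBPA (40 nM reagent) was preincubated 10 min at RT with compound (up to 57.5 uM final), then substrate plus GAPDH/TPI/NAD/arsenate coupling system with diaphorase/resazurin was added; resorufin fluorescence (525/598 nm) was read after 20 min.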
# Vaccinia Venus: vaccinia inhibition (Venus reporter); 330,000 compounds, 0.46% hits; Potency, µM (doses to about 36.5 µM), without a hit: top-dose activity change, negative = inhibition, hits mostly inhibitors; Vaccinia virus Venus reporter expression, fluorescence; AID 720580; calls by dose curve; tested in A549 cells; also: nearly all actives have a fitted effect of over 30% in size
# FMDV inh: blocks foot and mouth disease virus; FMDV antiviral cell-based qHTS; Potency, µM (top dose mostly 57.9 µM), for the others: top-dose activity change, negative = inhibition, hits mostly inhibitors; 410,000 compounds, 1.2% hits; calls by dose curve; tested in HEK293T cells; also: read-out not given here; nearly all actives have a fitted effect of over 45% in size
# Giardia growth: inhibitors of Giardia lamblia growth; shares compounds with Giardia FBPA inh-1; Giardia lamblia trophozoite growth inhibition; Potency, µM (highest dose often 57.5 µM), inactives show at the top dose activity change, negative = inhibition, actives largely listed as inhibitors; 1,500 compounds, 5% hits;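 also: trophozoites exposed to compound for 48 h at 37 °C; nearly all actives have a fitted effect of over 70% in size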
# Mammalian tox: mammalian cytotoxicity of Giardia aldolase inhibitor hits | mammalian cell viability counter-screen, qHTS | Potency, µM (highest dose often 57.5 µM), for inactives: at the top dose viability change, negative = toxicity, hits mostly inhibitors | shares compounds with Giardia FBPA inh-1 | 1,500 compounds, 4% hits;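 also: Chinese hamster ovary cells used as mammalian cytotoxicity surrogate; viability measured as cellular ATP by luminescence; compound exposure lasted 48 h before reading; nearly all actives have a fitted effect of over 60% in size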
# Giardia FBPA inh-2: confirmation of Giardia fructose-bisphosphate aldolase inhibitors. purified Giardia aldolase enzyme activity, qHTS. shares compounds with Giardia FBPA inh-1. 1,500 compounds, 5% hits. Potency, µM (top dose mostly 57.5 µM), for inactives: at the highest dose activity change, negative = inhibition, actives largely listed as inhibitors; also: nearly all actives have a fitted effect of over 45% in size
# Rabbit aldolase: blocks rabbit muscle aldolase in Giardia aldolase selectivity test; Rabbit muscle FBPA enzyme inhibition, selectivity counter-screen; 1,500 compounds, 4% hits; Potency, µM (doses to about 57.5 µM), without a hit: at the top dose activity, negative = inhibition, actives largely listed as inhibitors; shares compounds with Giardia FBPA inh-1; also: nearly all actives have a fitted effect of over 60% in size
# Target sequence (P00883 whole entry, looked up): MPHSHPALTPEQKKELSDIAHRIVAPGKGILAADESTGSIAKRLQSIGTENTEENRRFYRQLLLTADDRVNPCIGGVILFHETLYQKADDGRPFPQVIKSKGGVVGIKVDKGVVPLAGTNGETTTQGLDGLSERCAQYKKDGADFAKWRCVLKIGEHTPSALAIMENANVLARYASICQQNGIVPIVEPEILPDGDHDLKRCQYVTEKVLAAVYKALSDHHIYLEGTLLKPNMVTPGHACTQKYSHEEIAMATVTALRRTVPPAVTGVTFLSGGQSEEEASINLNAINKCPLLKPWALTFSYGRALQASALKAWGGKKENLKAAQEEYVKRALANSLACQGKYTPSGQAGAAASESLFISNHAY
# GAPDH coupling: counter-screen for Giardia aldolase inhibitors: GAPDH coupling enzyme | GAPDH coupling enzyme counterscreen, biochemical, qHTS | Potency, µM (series often up to 57.5 µM), for the others: at the highest dose activity change, negative = inhibition, most hits filed as inhibitors | 1,500 compounds, 6% hits | AID 2795 | shares compounds with Giardia FBPA inh-1; also: nearly all actives have a fitted effect of over 55% in size
# Numbers without * were called inactive; i = inactive; ? = inconclusive; . = not tested or not shown; [ ] = another dose, or the depositor's remark. Unless noted, calls follow the shape of the dose curve; as a rule, active = well fitted curve in the direction sought with a large enough effect; inconclusive = small, poorly fitted or top-dose-only effect, or another doubt; inactive = no such curve, though single readings can be large; an effect the other way counts as inactive or inconclusive. % is scaled to controls: 0 for no effect and ±100 for the full control effect; potency is read from the fitted curve at half-maximal effect.
SMILES,VACV mCherry inh,Giardia FBPA inh-1,Vaccinia Venus,FMDV inh,Giardia growth,Mammalian tox,Giardia FBPA inh-2,Rabbit aldolase,GAPDH coupling
CC1CCCC/C1=N\NC(=S)Nc1cccnc1 (configuration not stated),?,18µM*,-5%,-1%,24%,0%,-4%,2%,4%
CC1=NN(C(N)=S)C(=O)C1N=Nc1cccc(C(=O)O)c1 (configuration not stated),i,?,-4%,?,-15%[38.3 µM],-2%,-16%,-12%,-8%
O=C(NCCc1ccccc1)C1CCN(c2nc3ccccc3o2)CC1,.,6%,.,-24%,.,.,.,.,.
CCN(CC)c1ccc(S(=O)(=O)N2CCOCC2)cc1NC(=O)CN1CCN(Cc2ccccc2)CC1,.,20µM*,.,-18%,-22%,-8%,-3%,-5%,5%
O=C(/C=C/c1ccc(I)cc1)c1ccc(B(O)O)cc1,.,1%,.,.,.,.,.,.,.
COC(=O)c1cc(=O)c2c(C)nc(C(Cl)(Cl)Cl)nc2[nH]1,-8%,20µM*,-21%,?,-21%,-18%,-3%,-5%,-23%
CCOc1cc(/C=N/Nc2nnc(C)n2N)ccc1O,.,16µM*,.,-19%,-17%,14%,?,?,?
CN(C)c1ccc(C=C2C(=O)NC(=O)NC2=O)cc1[N+](=O)[O-],3%,?,-2%,-13%,.,.,.,.,.
CCCCCCn1c(=O)n2n(c1=O)[C@@H]1CN(S(=O)(=O)c3ccc(C)cc3)C[C@]1(O)[C@@H](OC(=O)NC1CC1)C2,?,.,-24%,-14%,.,.,.,.,.
O=C(Nn1c(=S)[nH]c2ccccc2c1=O)c1ccncc1,i,16µM*,-14%,32%,-8%,10%,0%,0%,1%
COC(=O)c1cc(CNC(=O)c2ccccn2)cc(NC(=O)c2ccccc2OC)c1,15%,.,40%,-8%,.,.,.,.,.
COc1cc(CN2CCC(C(=O)NC3CCCC3)CC2)cc(OC)c1O,.,18µM*,.,0%,7%,-12%,4µM*,?,?
Cc1cc2ccccc2cn1,-10%,.,-5%,.,.,.,.,.,.
C=CCNC(=S)N1CCN(Cc2ccccc2)CC1,.,18µM*,.,5%,-12%[10.4 µM],11%,12%,13%,7%
COc1ccc(C(=O)Nc2nnc(SCc3cc(=O)c4cc(C)cc(C)c4[nH]3)s2)cc1,-6%,.,-13%,12%,.,.,.,.,.
CCCCC(CC)C/C=C1\CC(C(=O)OCC)Oc2ccccc21 (configuration not stated) (tested in a mixture with another compound),.,-2%[89.2 µM],.,.,.,.,.,.,.
CN(C)CCCCCCNc1cc(N2CCN(C)CC2)ncn1,-6%,.,-11%,.,.,.,.,.,.
O=C(CNC1CC1)Nc1cc(C(F)(F)F)ccc1Cl,.,7.9µM*,.,-21%,?,-12%,-2%,4%,5%
CC(C)(C)Nc1nc(C(N)=O)nc(N2CCOCC2)n1,.,6%,.,?,.,.,.,.,.
CCCOc1ccc(/C=C/c2[nH]c(=O)[nH]c(=O)c2[N+](=O)[O-])cc1OCC,10%,11%,-6%,?,.,.,.,.,.
COc1cccc2cc(-c3nc(-c4ccccc4)c(C)s3)c(=O)oc12,29%,.,-8%,.,.,.,.,.,.
O=C(NNC(=O)c1ccccc1[N+](=O)[O-])c1cnccn1,i,20µM*,-3%,11%,?,-13%,2%,1%,-4%
CC1CC(C)CN(C(=O)C(C)N(C)CC(=O)Nc2ccc(Cl)cc2)C1 (configuration not stated),.,20µM*,.,-20%,-5%,-12%,-2%,5%,6%
COc1cc(/C=N\Nc2nncn2N)ccc1OC(C)=O,16µM*,25µM*,20µM*,7%,-20%,-28%,?,?,?
COc1ccc(-c2cc(=O)c3ccccc3o2)cc1OC,i,7.9µM*,0%,0%,-24%[38.3 µM],?,?,?,-27%
SMILES,VACV mCherry inh,Giardia FBPA inh-1,Vaccinia Venus,FMDV inh,Giardia growth,Mammalian tox,Giardia FBPA inh-2,Rabbit aldolase,GAPDH coupling
Cc1nnc(NC(=O)CN2CCN(Cc3ccccc3Cl)CC2)s1,.,4.5µM*,.,-13%,-5%[10.4 µM],-6%,6%,5%,19%
CC(C)C[C@H]1CNC(=S)N1CC1CCCN1C[C@H](CC(C)C)N1C[C@H](Cc2ccc(O)cc2)N(CC2CCCCC2)C1=S (some centres not stated),?,.,?,-27%,.,.,.,.,.
Cc1no[n+]([O-])c1COc1cccc(/C=N/Nc2nncn2N)c1,.,14µM*,.,0%,39%,8%,18µM*,?,20µM*
CN1C(=O)NC(=O)/C(=C\c2ccc([N+](=O)[O-])o2)C1=O,15%,18µM*,134%,-24%,?,-5%,?,?,?
Cc1nc(NC(=O)C2CC2)sc1C(=O)N(C)C,.,-2%,.,-10%,.,.,.,.,.
CCN1CCC2(CC1)N=C(c1ccc(F)cc1)C(=S)N2,i,13µM*,-11%,-12%,-18%,0%,-1%,4%,7%
CC1=NN(C(N)=S)C(=O)C1N=Nc1ccccc1C(=O)O (configuration not stated),.,14µM*,.,6%,-14%[10.4 µM],-9%,3%,6%,9%
Cc1ccc(NC(=O)c2ccc3c(c2)CCN3S(C)(=O)=O)cc1,i,.,-24%,39%,.,.,.,.,.
CN(C)S(=O)(=O)c1cccc(-n2sc3ccccc3c2=O)c1,-1%,14µM*,-20%,22%,?,?,-5%,22µM*,-15%
O=C(NNC(=O)c1ccc(Cl)cc1Cl)c1cnccn1,.,20µM*,.,29%,8.9µM*,-8%,-5%,5%,-1%
Cn1nnc(NC(=S)NC(=O)/C=C/c2ccco2)n1,i,3.5µM*,8%,-20%,-28%[38.3 µM],-2%,-19%,-20%,-23%
